Test results taken from ChEMBL document CHEMBL1961873, “Compounds: GSK PKIS; Assays: Nanosyn kinase panel” (2012).

Experiments:
[1] = target: Ribosomal protein S6 kinase alpha-6 (Homo sapiens) (UniProt Q9UK32); details: at 1 µM;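 also: each value is a mean inhibition of RSK4 from a GSK PKIS panel screen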
[2] = target: T1, Serine/threonine-protein kinase Sgk1 (Homo sapiens) (UniProt O00141); details: at 0.1 µM
T1 sequence (whole entry): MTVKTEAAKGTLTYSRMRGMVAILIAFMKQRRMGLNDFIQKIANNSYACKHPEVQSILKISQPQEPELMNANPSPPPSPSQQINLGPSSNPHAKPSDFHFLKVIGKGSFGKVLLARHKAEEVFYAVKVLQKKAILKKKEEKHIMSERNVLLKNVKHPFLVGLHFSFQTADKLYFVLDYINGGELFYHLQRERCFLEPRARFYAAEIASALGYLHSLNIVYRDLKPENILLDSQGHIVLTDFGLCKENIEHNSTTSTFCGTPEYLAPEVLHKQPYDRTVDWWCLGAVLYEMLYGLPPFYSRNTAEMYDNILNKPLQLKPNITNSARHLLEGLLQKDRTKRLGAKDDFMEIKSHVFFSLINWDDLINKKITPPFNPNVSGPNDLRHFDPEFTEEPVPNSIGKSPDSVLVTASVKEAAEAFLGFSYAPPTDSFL

[3] = target: T1, Serine/threonine-protein kinase Sgk1 (Homo sapiens); details: at 1 µM
[4] = target: T2, Serine/threonine-protein kinase Sgk2 (Homo sapiens) (UniProt Q9HBY8); details: at 0.1 µM
T2 sequence (whole entry): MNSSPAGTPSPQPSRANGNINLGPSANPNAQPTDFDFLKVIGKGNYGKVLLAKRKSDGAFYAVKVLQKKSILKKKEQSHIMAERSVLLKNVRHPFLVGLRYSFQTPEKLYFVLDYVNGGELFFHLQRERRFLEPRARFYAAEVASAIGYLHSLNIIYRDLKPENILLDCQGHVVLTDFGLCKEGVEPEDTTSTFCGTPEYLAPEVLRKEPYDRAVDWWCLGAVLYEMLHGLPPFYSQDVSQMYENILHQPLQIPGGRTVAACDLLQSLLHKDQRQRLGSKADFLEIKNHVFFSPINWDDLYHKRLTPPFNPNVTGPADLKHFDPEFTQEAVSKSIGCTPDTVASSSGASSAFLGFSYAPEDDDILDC

[5] = target: T2, Serine/threonine-protein kinase Sgk2 (Homo sapiens); details: at 1 µM
[6] = target: T3, Serine/threonine-protein kinase Sgk3 (Homo sapiens) (UniProt Q96BR1); details: at 0.1 µM
T3 sequence (whole entry): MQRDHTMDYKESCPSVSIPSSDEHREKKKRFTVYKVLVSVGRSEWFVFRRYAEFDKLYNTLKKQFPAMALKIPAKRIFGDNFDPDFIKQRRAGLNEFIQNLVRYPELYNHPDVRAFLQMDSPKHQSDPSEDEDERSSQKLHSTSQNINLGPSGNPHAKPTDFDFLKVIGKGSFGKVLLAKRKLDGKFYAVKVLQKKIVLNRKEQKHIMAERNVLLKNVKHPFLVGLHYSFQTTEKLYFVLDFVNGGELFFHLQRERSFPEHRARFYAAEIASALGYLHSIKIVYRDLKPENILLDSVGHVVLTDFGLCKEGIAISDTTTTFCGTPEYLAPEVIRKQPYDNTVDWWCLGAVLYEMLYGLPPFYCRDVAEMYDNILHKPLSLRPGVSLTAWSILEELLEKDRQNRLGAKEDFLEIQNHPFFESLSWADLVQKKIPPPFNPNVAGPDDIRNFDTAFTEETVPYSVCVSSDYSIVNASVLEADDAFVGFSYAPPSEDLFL

[7] = target: T3, Serine/threonine-protein kinase Sgk3 (Homo sapiens); details: at 1 µM
[8] = target: 5'-AMP-activated protein kinase catalytic subunit alpha-1 (Homo sapiens) (UniProt Q13131); details: at 0.1 µM
5'-AMP-activated protein kinase catalytic subunit alpha-1 (Homo sapiens), sequence (Q13131 whole entry, looked up): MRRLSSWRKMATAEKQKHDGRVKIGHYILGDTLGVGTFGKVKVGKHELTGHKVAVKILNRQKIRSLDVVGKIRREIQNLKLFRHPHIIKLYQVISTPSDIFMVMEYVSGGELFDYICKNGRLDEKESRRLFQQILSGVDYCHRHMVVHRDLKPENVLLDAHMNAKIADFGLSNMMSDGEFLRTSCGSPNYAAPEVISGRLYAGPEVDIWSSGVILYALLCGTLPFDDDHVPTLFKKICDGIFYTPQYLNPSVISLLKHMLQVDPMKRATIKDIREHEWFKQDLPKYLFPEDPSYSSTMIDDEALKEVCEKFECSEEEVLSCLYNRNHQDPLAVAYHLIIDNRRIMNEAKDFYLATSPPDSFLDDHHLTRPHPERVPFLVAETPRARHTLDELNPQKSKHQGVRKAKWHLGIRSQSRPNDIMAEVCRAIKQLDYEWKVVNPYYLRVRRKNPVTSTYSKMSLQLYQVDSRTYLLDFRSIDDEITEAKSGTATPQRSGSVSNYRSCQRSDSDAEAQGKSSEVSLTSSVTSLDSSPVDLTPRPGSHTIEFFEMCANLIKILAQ

[9] = target: 5'-AMP-activated protein kinase catalytic subunit alpha-1 (Homo sapiens) (UniProt Q13131); details: at 1 µM
[10] = target: 5'-AMP-activated protein kinase catalytic subunit alpha-2 (Homo sapiens) (UniProt P54646); details: at 0.1 µM
5'-AMP-activated protein kinase catalytic subunit alpha-2 (Homo sapiens), sequence (P54646 whole entry, looked up): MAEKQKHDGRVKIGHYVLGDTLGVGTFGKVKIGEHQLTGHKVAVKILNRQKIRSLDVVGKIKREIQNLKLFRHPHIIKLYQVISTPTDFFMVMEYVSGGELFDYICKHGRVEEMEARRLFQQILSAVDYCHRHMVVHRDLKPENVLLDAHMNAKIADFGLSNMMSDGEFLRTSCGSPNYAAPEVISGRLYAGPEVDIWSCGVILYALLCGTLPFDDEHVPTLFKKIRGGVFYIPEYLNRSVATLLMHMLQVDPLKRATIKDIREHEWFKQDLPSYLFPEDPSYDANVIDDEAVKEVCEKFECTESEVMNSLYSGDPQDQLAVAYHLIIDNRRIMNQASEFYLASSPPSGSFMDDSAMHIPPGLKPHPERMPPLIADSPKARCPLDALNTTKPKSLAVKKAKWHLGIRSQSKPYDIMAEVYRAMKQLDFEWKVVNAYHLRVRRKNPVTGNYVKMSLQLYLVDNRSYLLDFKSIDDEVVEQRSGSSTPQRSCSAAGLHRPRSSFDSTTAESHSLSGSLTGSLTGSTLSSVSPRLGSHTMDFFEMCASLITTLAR

[11] = target: 5'-AMP-activated protein kinase catalytic subunit alpha-2 (Homo sapiens) (UniProt P54646); details: at 1 µM
[12] = target: T4, NUAK family SNF1-like kinase 1 (Homo sapiens) (UniProt O60285); details: at 0.1 µM
T4 sequence (whole entry): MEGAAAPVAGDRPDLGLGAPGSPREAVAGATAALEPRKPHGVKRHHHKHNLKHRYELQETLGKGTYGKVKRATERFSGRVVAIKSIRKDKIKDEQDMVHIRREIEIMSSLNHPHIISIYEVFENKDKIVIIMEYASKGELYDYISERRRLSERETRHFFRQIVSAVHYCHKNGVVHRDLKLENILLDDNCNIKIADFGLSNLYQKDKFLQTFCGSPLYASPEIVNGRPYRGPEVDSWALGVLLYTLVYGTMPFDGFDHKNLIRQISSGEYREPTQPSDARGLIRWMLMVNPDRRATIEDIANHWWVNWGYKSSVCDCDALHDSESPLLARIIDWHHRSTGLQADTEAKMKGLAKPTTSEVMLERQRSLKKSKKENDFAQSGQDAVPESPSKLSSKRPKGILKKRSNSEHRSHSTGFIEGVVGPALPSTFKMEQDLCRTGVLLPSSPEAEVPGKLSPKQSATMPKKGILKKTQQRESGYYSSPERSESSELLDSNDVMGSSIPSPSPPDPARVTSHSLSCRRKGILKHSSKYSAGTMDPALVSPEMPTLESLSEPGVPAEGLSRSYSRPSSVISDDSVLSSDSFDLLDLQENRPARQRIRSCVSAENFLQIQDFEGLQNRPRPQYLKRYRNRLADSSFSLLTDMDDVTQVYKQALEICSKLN

[13] = target: T4, NUAK family SNF1-like kinase 1 (Homo sapiens); details: at 1 µM
[14] = target: T5, Serine/threonine-protein kinase BRSK1 (Homo sapiens) (UniProt Q8TDC3); details: at 0.1 µM
T5 sequence (whole entry): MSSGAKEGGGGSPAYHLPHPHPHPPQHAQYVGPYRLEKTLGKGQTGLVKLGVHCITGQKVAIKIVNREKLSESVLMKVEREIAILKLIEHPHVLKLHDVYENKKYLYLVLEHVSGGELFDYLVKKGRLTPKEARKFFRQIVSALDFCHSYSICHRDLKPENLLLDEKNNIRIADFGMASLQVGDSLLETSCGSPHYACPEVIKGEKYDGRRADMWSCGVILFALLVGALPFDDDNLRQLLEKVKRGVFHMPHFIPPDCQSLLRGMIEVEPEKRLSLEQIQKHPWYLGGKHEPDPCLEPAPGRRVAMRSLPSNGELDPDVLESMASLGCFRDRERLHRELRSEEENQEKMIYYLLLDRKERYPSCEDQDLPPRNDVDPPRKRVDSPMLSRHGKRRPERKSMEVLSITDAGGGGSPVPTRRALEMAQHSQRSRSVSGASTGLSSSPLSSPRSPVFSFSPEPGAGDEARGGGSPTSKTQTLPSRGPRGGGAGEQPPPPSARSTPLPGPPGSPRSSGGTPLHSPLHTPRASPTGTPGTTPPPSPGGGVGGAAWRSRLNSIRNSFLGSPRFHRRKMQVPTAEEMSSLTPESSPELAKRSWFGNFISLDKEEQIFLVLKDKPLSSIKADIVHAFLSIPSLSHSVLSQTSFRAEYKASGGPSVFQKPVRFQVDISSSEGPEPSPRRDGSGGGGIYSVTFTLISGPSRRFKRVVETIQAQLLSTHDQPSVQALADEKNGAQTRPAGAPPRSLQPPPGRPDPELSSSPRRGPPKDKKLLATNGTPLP

[15] = target: T5, Serine/threonine-protein kinase BRSK1 (Homo sapiens); details: at 1 µM
[16] = target: T6, Serine/threonine-protein kinase BRSK2 (Homo sapiens) (UniProt Q8IWQ3); details: at 0.1 µM
T6 sequence (whole entry): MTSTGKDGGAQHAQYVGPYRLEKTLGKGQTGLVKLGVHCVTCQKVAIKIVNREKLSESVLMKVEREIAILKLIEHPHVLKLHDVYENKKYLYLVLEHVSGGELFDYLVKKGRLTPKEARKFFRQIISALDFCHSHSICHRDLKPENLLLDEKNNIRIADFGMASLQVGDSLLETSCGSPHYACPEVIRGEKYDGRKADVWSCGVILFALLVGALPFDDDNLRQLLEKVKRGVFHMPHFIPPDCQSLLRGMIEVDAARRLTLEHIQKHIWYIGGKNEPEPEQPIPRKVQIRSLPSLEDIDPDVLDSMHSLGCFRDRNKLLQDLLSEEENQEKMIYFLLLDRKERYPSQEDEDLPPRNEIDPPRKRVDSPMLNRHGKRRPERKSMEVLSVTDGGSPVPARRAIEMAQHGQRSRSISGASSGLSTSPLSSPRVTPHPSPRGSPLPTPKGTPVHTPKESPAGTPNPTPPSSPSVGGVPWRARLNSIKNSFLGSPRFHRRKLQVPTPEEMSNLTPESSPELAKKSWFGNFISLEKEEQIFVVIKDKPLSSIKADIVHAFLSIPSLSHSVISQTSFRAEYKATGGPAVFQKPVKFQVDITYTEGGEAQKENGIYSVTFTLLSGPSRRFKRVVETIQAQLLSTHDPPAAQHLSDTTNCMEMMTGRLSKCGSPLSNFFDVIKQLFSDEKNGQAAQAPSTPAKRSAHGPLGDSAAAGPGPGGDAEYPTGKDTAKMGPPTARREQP

[17] = target: T6, Serine/threonine-protein kinase BRSK2 (Homo sapiens); details: at 1 µM
[18] = target: Calcium/calmodulin-dependent protein kinase type 1D (Homo sapiens) (UniProt Q8IU85); details: at 0.1 µM
Calcium/calmodulin-dependent protein kinase type 1D (Homo sapiens), sequence (Q8IU85 whole entry, looked up): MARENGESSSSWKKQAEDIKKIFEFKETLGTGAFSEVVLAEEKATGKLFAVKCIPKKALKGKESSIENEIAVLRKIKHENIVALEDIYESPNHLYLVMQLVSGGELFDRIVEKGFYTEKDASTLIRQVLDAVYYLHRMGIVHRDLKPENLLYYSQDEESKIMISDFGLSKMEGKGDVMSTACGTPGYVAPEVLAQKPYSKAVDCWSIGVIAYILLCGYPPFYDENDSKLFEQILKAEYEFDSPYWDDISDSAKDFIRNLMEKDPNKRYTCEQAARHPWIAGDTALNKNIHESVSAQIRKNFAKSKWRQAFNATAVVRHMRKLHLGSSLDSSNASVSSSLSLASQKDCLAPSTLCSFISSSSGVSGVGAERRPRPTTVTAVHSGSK

[19] = target: Calcium/calmodulin-dependent protein kinase type 1D (Homo sapiens) (UniProt Q8IU85); details: at 1 µM
[20] = target: Calcium/calmodulin-dependent protein kinase type II subunit alpha (Homo sapiens) (UniProt Q9UQM7); details: at 0.1 µM;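 also: reported values are averages (mean inhibition of CAMK2A)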
Calcium/calmodulin-dependent protein kinase type II subunit alpha (Homo sapiens), sequence (Q9UQM7 whole entry): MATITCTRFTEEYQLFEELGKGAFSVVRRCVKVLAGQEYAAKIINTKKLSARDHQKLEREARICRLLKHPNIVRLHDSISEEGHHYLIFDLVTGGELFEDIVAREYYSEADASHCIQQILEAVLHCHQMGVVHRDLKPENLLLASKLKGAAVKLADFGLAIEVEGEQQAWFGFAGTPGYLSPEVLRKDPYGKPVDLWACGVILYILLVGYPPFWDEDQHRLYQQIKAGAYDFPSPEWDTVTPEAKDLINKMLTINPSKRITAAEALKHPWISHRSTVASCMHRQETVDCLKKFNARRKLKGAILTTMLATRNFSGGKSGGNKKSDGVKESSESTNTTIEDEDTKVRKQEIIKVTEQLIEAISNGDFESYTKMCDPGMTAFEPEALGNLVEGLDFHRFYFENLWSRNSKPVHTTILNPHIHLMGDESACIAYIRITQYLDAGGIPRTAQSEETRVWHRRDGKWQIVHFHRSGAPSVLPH

Ribosomal protein S6 kinase alpha-6 (Homo sapiens), sequence (Q9UK32 whole entry): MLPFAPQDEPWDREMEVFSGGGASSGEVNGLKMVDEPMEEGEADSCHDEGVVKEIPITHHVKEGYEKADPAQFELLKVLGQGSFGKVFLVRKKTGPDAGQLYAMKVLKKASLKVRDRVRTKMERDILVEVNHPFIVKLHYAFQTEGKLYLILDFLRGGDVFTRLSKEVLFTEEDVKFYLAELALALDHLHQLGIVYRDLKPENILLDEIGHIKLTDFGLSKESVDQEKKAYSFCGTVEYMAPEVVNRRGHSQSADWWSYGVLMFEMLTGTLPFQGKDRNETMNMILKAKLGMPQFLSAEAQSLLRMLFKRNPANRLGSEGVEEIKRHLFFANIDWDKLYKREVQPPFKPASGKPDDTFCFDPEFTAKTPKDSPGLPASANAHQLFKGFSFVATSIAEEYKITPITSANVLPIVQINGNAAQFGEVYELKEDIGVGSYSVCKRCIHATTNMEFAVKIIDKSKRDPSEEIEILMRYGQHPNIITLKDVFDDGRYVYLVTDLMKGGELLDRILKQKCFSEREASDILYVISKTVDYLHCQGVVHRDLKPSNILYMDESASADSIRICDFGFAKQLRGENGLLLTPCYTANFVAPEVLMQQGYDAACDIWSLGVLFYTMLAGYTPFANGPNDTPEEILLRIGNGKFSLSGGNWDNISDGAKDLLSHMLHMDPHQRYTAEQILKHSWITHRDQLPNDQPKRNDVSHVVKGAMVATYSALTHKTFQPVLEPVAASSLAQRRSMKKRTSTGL

SMILES	inhibition [1] [%]	inhibition [2] [%]	inhibition [3] [%]	inhibition [4] [%]	inhibition [5] [%]	inhibition [6] [%]	inhibition [7] [%]	inhibition [8] [%]	inhibition [9] [%]	inhibition [10] [%]	inhibition [11] [%]	inhibition [12] [%]	inhibition [13] [%]	inhibition [14] [%]	inhibition [15] [%]	inhibition [16] [%]	inhibition [17] [%]	inhibition [18] [%]	inhibition [19] [%]	inhibition [20] [%]
Cc1cc(Cl)cc2c1NC(=O)C2=NNc1ccc(S(N)(=O)=O)cc1	1.2	2.17	3.67	1.33	7.78	2.89	5.67	1.67	4.05	-0.13	1.04	0.35	8.3	-1.42	3.61	1.16	3.77	0.2	-0.6	4.14
O=C1Nc2ccc(-c3cccnc3)cc2C1=Cc1cc(Br)c(O)c(Br)c1	5.51	3.01	3.05	1.63	6.41	3.1	2	3.07	3.3	2.54	7.03	-0.34	4.71	2.51	4.37	2.22	2.32	1.08	4.01	2.95
CN(C)CCCn1c(-c2nonc2N)nc2cnccc21	4.47	2.27	4.15	2.98	2.34	2.21	3.38	2.93	2.04	3.05	5.42	3.04	-0.59	1.23	0.57	0.27	1.19	0.27	-0.73	2.81
CN(C)C(=O)O[C@H]1CN[C@H](C#Cc2cc3ncnc(Nc4ccc(OCc5cccc(F)c5)c(Cl)c4)c3s2)C1	1.62	0.38	1.38	0.9	-0.85	0.13	0.86	2.01	2.18	1.83	3.32	1.87	1.59	2.39	3.13	2.38	2.85	0.05	0.1	2.54
Nc1nccc(-c2c(-c3ccc(F)cc3)ncn2CCCN2CCOCC2)n1	3.56	1.7	5.95	0.32	6.95	3.43	3.38	3.37	3.19	3.33	4.51	3.4	-1.7	0.99	-1.18	0.6	1.72	0.27	-0.53	2.67
Oc1cccc(-c2nc(-c3ccccc3)[nH]c2-c2ccncc2)c1	2.67	0.98	4.8	1.32	4.97	3.71	1.35	2.62	3.13	3.23	4.6	0.46	2.27	-0.48	1.89	1.98	4.34	0.26	1.01	3.36
Cc1ccc2c(-c3ccnc(Nc4cccc(C(F)(F)F)c4)n3)c(-c3ccccc3)nn2n1	2.56	2.23	3.64	5.64	-0.25	3.07	4.11	0.65	2.66	5.96	3.47	4.18	5.3	2.22	1.34	1.33	3.25	0.64	2.72	2.64
